# From PubChem
# In the library only some 0.36% were active in any assay of this set; here they are far more common.
# IMPase cell inh: cell-permeable inhibitors of inositol monophosphatase (IMPase) | CHO-M1 cells, IP1 accumulation, HTRF TR-FRET ratio | inhibition (IP1 accumulation), % at 46.1 µM | 120,000 tested, under 10 active | AID 901; active = well fitted curve in the direction sought with a large enough effect in the signal ratio, not every such curve was filed as active; inconclusive = small, poorly fitted or top-dose-only effect, or a change in a side signal; inactive = no such curve, though single readings can be large or run the other way; the % refers to the signal ratio;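 note: cells stimulated with carbachol in lithium chloride buffer; plate controls were DMSO basal wells for no effect and reference inhibitor wells for full effect; higher means more IMPase inhibition seen as more IP1 and lower FRET ratio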
# Target sequence (P97697 whole entry, looked up): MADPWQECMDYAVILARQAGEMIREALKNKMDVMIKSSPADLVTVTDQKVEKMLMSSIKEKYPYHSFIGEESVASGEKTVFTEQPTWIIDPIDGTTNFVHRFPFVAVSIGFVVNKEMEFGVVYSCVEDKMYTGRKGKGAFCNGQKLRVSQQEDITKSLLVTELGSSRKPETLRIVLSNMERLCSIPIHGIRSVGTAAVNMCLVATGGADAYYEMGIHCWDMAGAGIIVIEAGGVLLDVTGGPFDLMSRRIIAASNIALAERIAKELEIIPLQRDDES
#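 Seeded CHO-M1 cells were dosed with compound at up to 46 uM, stimulated with carbachol for 30 min, then lysed in IP-One detection reagents. Higher IP1 lowers the TR-FRET signal.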
# IMPase Li cell: cell-permeable IMPase inhibitors with lithium potentiation; CHO-M1 cells, IP1 TR-FRET (IP-One), carbachol + lithium; Potency, µM (highest dose often 59.4 µM), without a hit: at the top dose activity, negative = IMPase inhibition, usual class: inhibitors; hit rate 0.35% among 210,000; AID 1457; active = well fitted inhibition curve with a large enough effect; inconclusive = small, poorly fitted or top-dose-only effect; inactive = no such curve, though single readings can be large or run the other way;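 note: IP1 builds up when IMPase is blocked and the TR-FRET signal falls; potency is the fitted concentration of half-maximal effect; plate controls were basal vehicle for no effect and high inhibitor control for full effect; nearly all actives have a fitted effect of over 50% in size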
#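 CHO-M1, 2000 cells/well, 16–30 h culture; cpd + low Li+, 30 min 37C; lysis with d2-IP1/Eu-anti-IP1 Ab, 10 min RT; TR-FRET 665/620 ratio and 620 channel; AC50 via Hill.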
# Active calls of the source: *; ? = inconclusive; . = no result shown; ! = repeats disagree; [ ] = remark or other dose.
SMILES,IMPase cell inh,IMPase Li cell
COCCCC/C(=N\OCCN)c1ccc(C(F)(F)F)cc1,.,10µM*!
COc1ncc2nc(-c3ccc(F)cc3)c(=O)n(CCc3ccccc3)c2n1,.,14.1µM*
O=C(COC(=O)c1ccc(Cl)c(S(=O)(=O)N2CCc3ccccc3C2)c1)Nc1ncc(Cl)cc1Cl,.,-3.9%
COc1c2c(cc3c1C(CC(O)C(C)C)N(C)CC3)OCO2 (centres undefined),.,3.6%
N#CCCSc1ncnc2c1oc1ccccc12,?,11.2µM*
CCc1cc2cc3c(cc2nc1SCC(=O)Nc1nnc(C)s1)OCCO3,18.9[1.84 µM],12.6µM*
CCc1ccc(S(=O)(=O)N(C(=O)Oc2ccccc2)c2ccc3oc(C)c(C(=O)OC)c3c2)cc1,-6.4,.
O=C1OCCC1Sc1ncnc2sc3c(c12)CCC3 (centres undefined),-14.3,-3.2%
COc1cc2cnncc2cc1OC,8.7,6.1%
CCOc1ccc(OCC)c(NC(=O)c2[nH]c(C)c(C(C)=O)c2C)c1,-15.8,7.08µM*
CCn1c(-c2ccc(S(=O)(=O)N3CCOCC3)cc2)csc1=Nc1ccc(C)c(Cl)c1,-11.9,.
COc1ccc(-c2nnc(NC(=O)C(C)C)s2)c(OC)c1,?,12.6µM*
CCOc1ccc(-c2cc(OC(=O)c3ccccc3)c3c(C)oc(C)c3c(=O)c2)cc1,-2.5,.
O=C(NC1(C(F)(F)F)NC(=O)N(CCc2ccccc2)C1=O)c1ccccc1F (centres undefined),-2.5,.
CCOC(=O)Nc1nnc(-c2ccccc2OC)s1,1.4,8.8%
CCOC(=O)CN1C(=O)N[C@@H](c2ccccc2)[C@H](C(=O)OC)[C@H]1C,.,0.2%
CCc1ccccc1NC(c1nnc(-c2cccc(F)c2)o1)c1ccc(F)cc1Cl (centres undefined),-2.7,.
O=C1c2ccccc2CC1Sc1nnc(-c2ccncc2)o1 (centres undefined),13.4,16.0%[38.3 µM]
O=C(Nc1ccsc1C(=O)N1CCCCCC1)c1ccccc1,0.2,-8.7%[38.3 µM]
Cc1ccc(S(=O)(=O)N2CCc3nc(COc4ccccc4)c4c(c3C2)CO[C@@H](C)C4)cc1,.,-0.4%
Cc1cccc(NC(=O)CSc2nc3c(oc4ccccc43)c(=O)n2-c2ccccc2)c1,-3.8,-12.0%
O=c1c2oc3ccccc3c2[nH]c(=S)n1-c1ccccc1,?,8.91µM*
CCc1ccc(C2c3c(oc4cc(C)c(C)cc4c3=O)C(=O)N2c2nc(C)c(C(=O)OC)s2)cc1 (centres undefined),2.4,.
N#Cc1cccc(-c2nc(NCc3cccs3)c3ccccc3n2)c1,.,18.2%
COc1ccc(Nc2nnc(-c3ccc(C)c(S(=O)(=O)N4CCN(C)CC4)c3)c3ccccc23)cc1,2.5,.
SMILES,IMPase cell inh,IMPase Li cell
O=C(Cn1cnc2sc(-c3ccccc3)cc2c1=O)NCCc1ccccc1,-5.7,28.2µM*
CCOc1ccc(-c2nn(-c3ccccc3)cc2C2NC(=O)NC(C)=C2C(=O)OC(C)C)cc1 (centres undefined),1.9,.
C=CCn1c(-c2cccc(Cl)c2)n[nH]c1=S,-22.3,8.91µM*
COc1ccc(Br)cc1C(=O)Nc1ccc(C(=O)NCC(C)C)cc1,.,8.2%
Cc1cccc(N2CCN(CCCNC(=O)c3nnc(Cc4c(F)cccc4Cl)o3)CC2C)c1 (centres undefined),1.4,.
C=CC[C@](C)(O)c1ccccc1,.,8.6%
CCNc1ncc2nc(-c3ccc(F)cc3)c(=O)n(CCc3ccccc3)c2n1,.,5.62µM*
Oc1c(C=NCc2ccc(F)cc2)[nH]c2ccc(Br)c(Cl)c12,-11.4,12.1%[38.3 µM]
Cn1c(N)c(C(=O)c2ccc(Cl)cc2)c(=O)n(C)c1=O,1.3,.
Cc1cccc(-n2c(=S)[nH]c3c(oc4ccccc43)c2=O)c1,.,8.91µM*
CC1=C(C(=O)O)N2C(=O)[C@@H](NC(=O)[C@@H](N)C3=CCC=CC3)[C@@H]2SC1,2.5,.
O=C(Nc1ccsc1C(=O)NC1CCCCC1)c1ccc(F)cc1,-10.5,28.2µM*
CC(=O)C1=C(O)C(=O)N(c2cccnc2)C1c1ccc(Cl)cc1 (centres undefined),4.7,6.31µM*
Cc1cccc(C)c1,.,8.2%
COc1cc(-c2nnc(COc3ccc4cc(Br)ccc4c3)o2)cc(OC)c1OC,?,14.1µM*
CCC(C)c1ccc(O)c(NC(=O)c2cccnc2)c1 (centres undefined),0.5,10µM*
CC(NC(=O)c1ccc(Nc2nc3ccccc3n3nnnc23)cc1)c1ccccc1 (centres undefined),4.5,.
COCc1cc(=O)[nH]c2cc(NC(=O)C(C)(C)CCl)c(C)cc12,6.2[1.84 µM],1.8%[38.3 µM]
Cc1nn(CCc2nn[nH]n2)c2nc(-c3ccc(Br)cc3)cc(C(F)(F)F)c12,.,2µM*
Cn1c(=O)c2c(nc(N3CCOCC3)n2Cc2ccccc2)n(C)c1=O,1.3,.
CC1CC[C@@]2(OC1)OC1CC3C4CC=C5CC(O)CC[C@@]5(C)C4CC[C@]3(C)C1C2C (some centres undefined),.,2.7%
Nc1c(C(=O)Nc2ccc(F)cc2)sc2nc(-c3ccco3)ccc12,-28.8,?
COCCCn1c(-c2ccc(S(=O)(=O)N3CCOCC3)cc2)csc1=Nc1ccccc1,-12.6,10µM*
CCN1CCN(C(=O)N[C@H](C(=O)N[C@@H]2C(=O)N3C(C(=O)O)=C(CSc4nnnn4C)CS[C@@H]23)c2ccc(O)cc2)C(=O)C1=O,-1.7[20.6 µM],3.4%
Cc1ccc2cc(C#N)c(SCC(=O)NCC3CCCO3)nc2c1 (centres undefined),?,10µM*
SMILES,IMPase cell inh,IMPase Li cell
COc1cccc2c(=O)n(CC(=O)Nc3ccccc3F)ccc12,-5.2,3.6%[38.3 µM]
Cc1[nH]c2ccccc2c1SCc1ccccc1,.,12.7%
N[C@@H](C(=O)O)[C@@H](CC(=O)O)c1ccc(Cl)cc1,.,-6.6%
NCC1O[C@H](O[C@@H]2C(O)[C@H](O[C@H]3OC(CO)C(O)C(N)C3O)[C@@H](N)C[C@H]2N)[C@@H](N)CC1O (some centres undefined),.,-11.9%
Cc1ccccc1C1CC(=O)Oc2ccc(O)cc21 (centres undefined),.,1.2%
CCOC(=O)C1CCN(CCC(=O)Nc2ccccc2OC)CC1,-0.6,.
Cc1nnc(NC(=O)CCC(=O)NCc2cccs2)s1,1.3,-6.8%[38.3 µM]
O=c1c(-c2ccccc2)c(O)c2c(n1-c1ccccc1)CCCC2,.,9.0%
CCOC(=O)c1ccccc1NC(=O)c1cccnc1,-5.6,12.0%
CN(C)c1ccc(-c2cc(Nc3ccc(F)cc3)ncn2)cc1,.,-1.0%
CC1(C)CCC[C@@]2(C)C1CC[C@@](C)(O)[C@@H]2CC[C@@](C)(O)C1CO1 (some centres undefined),.,6.2%
CN(C)c1ccc(C2(c3ccc(N(C)C)cc3)OC(=O)c3cc(N(C)C)ccc32)cc1,.,8.4%
O=C(CSc1ncnc2c1oc1ccccc12)NCc1ccco1,?,11.2µM*
C[C@H](O)[C@H](O)[C@@H]1CNc2nc(N)[nH]c(=O)c2N1,0.2,.
C[C@H](O)Cn1cnc2c1c(=O)n(C)c(=O)n2C,-9.7[20.6 µM],-6.8%
c1coc(CNc2ncnc3c2oc2ccccc23)c1,4.4,-5.4%[38.3 µM]
